BRCA1 expr act: increases BRCA1 expression. 1.1% of 380,000 active. MCF7-BRCA1-FFLuc reporter, luminescence, 48 h; response scale: scaled: vehicle 0%, 10 µM genistein 100%. Potency, µM (top dose mostly 46.1 µM), for inactives: at the top dose activation, hits mostly activators; also: potency is read from the fitted curve at half-maximal effect; nearly all actives have a fitted effect of over 80% in size
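MCF7 cells carrying a BRCA1-firefly luciferase reporter (2000 cells/well, phenol-red free MEM) were attached for 2 h at 37 °C, then given compounds for 48 h. Luminescence was read 15 min after luciferase reagent; activity normalized to genistein (10 microM) and DMSO.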
p53 reactivator: mutant p53 re-activation in reporter cells; H1299 p53-A138V BP100-luciferase reporter, luminescence, 24 h; Potency, µM (titrated, usually from 92.2 µM), inactives show at the highest dose activity change, positive = activation, most hits filed as activators; 0.063% of 320,000 active; also: potency is read from the fitted curve at half-maximal effect; % of control where 0% means no effect; nearly all actives have a fitted effect of over 45% in size
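H1299 (p53-null), stable ts p53-A138V + BP100-Luc; 1000 cells/well, Opti-MEM/10% FBS; cpd 4 pt, 1:5; 24 h, 37 deg C, 5% CO2; detection reagent 10 min RT; luminescence.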
RGS4 inhibitor: blocks human RGS4-accelerated GTP hydrolysis | AID 504845 | Transcreener GDP fluorescence polarization, RGS4-accelerated GTP hydrolysis | P49798 | Potency, µM (highest dose often 114 µM), for inactives: at the highest dose activity change, negative = inhibition, usual class: inhibitors | 0.039% of 390,000 active; also: potency is read from the fitted curve at half-maximal effect; % is scaled to controls: 0 for no effect and ±100 for the full control effect; nearly all actives have a fitted effect of over 75% in size
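MLSMR compounds (23 nl, pin-transferred) preincubated 10 min at room temperature with a 500nM (2x) first reagent, then RGS4 at 900nM (2x) plus Transcreener GDP mix added; fluorescence polarization (620/688 nm) read before and after 90 min at 30 °C.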
LDHA block: blocks human lactate dehydrogenase A. purified LDHA, NADH/diaphorase-resazurin fluorescence; hits give low values. activity change, % (values are at about 110 or 230 µM). 0.15% of 480,000 active. AID 1347041; in the data active = activity change below about -30%; inconclusive = mostly about -25% to -30%;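 also: plate controls were DMSO wells for no effect and wells without enzyme for full effect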
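Enzyme activity of human lactate dehydrogenase 5 (2 nM; 0.06 mM NADH, 0.2 mM pyruvate, 5 min, RT) is measured via a resazurin/diaphorase fluorescence readout of residual NADH.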
PTHR1 agonist: PTHR1 (human) receptor agonism; Q03431; HEK293 GP2 PTHR1 cells, GloSensor cAMP luminescence, 1 h; Potency, µM (series often up to 115 µM), inactives show top-dose activation, usual class: activators; 0.075% of 410,000 active; also: potency is read from the fitted curve at half-maximal effect; nearly all actives have a fitted effect of over 55% in size
Target sequence (Q03431 whole entry, looked up): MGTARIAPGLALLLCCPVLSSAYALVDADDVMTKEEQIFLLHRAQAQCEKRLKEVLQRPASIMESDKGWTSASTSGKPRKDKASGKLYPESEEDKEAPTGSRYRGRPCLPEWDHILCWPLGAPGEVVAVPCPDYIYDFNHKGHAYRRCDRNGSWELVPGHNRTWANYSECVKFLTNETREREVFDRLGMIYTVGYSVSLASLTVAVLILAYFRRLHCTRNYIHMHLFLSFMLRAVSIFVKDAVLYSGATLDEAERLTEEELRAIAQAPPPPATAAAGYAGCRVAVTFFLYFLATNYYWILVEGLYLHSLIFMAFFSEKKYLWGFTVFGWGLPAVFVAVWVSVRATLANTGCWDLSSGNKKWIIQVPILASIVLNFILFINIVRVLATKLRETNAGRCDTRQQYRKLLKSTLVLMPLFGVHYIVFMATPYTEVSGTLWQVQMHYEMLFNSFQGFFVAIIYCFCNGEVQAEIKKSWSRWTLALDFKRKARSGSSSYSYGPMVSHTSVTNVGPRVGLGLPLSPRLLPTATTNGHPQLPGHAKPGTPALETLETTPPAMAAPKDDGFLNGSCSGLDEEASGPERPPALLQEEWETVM
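HEK-293-derived GP2 cells expressing PTHR1 and a GloSensor cAMP reporter, 3,000/well, plated overnight, given luciferin plus IBMX (each 0.5 mM as added) for 1 h at 37 °C, then compound for 1 h at 37 °C. Luminescence was read after 15 min at room temperature.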
Active calls of the source: *; ! = not confirmed by another sample; [ ] = remark or other dose. The list is not random: actives were taken first. Their share in the collection is about 1.1%. Unless noted, calls follow the shape of the dose curve; as a rule, active = well fitted curve in the direction sought with a large enough effect; inconclusive = small, poorly fitted or top-dose-only effect, or another doubt; inactive = no such curve, though single readings can be large; an effect the other way counts as inactive or inconclusive.

What do the screens show for `O=C(CNCc1ccccc1Cl)Nc1ccc2c(c1)OCCO2`?
BRCA1 expr act: 10µM*; p53 reactivator: 8%; RGS4 inhibitor: -6%; LDHA block: -14; PTHR1 agonist: -72%

What do the screens show for `O=CN1CCN(C(C(=O)O)c2c[nH]c3cc(Br)ccc23)CC1` (configuration not stated)?
LDHA block: 5

What do the screens show for `COc1ccccc1NNC(=O)c1cc(C(C)(C)C)nn1Cc1ccccc1`?
BRCA1 expr act: 10µM*; p53 reactivator: 19%; RGS4 inhibitor: -7%; LDHA block: 2; PTHR1 agonist: -13%

Results for CCN(Cc1nc(-c2cccc(C)c2)no1)C(=O)Nc1cccc2ccccc12 ?
LDHA block: 0

Results for N#CCCN(C(=O)Cn1nc(C(=O)O)c2ccccc2c1=O)c1ccccc1 ?
BRCA1 expr act: -1%; p53 reactivator: -8%; RGS4 inhibitor: -12%; LDHA block: -32*!; PTHR1 agonist: inactive

How did Cc1cc(C)c2nc(SCC(=O)Nc3sccc3C(N)=O)cc(C)c2c1 do in these assays?
LDHA block: 3

What do the screens show for `O=C(NNC(=S)Nc1ccccc1Cl)c1ccccc1Cl`?
BRCA1 expr act: 10µM*; p53 reactivator: 18%; RGS4 inhibitor: -22%; LDHA block: -3; PTHR1 agonist: inactive

How did Cc1nc2cc(Nc3nnc(-c4ccccc4)c4ccccc34)ccc2n1C do in these assays?
BRCA1 expr act: 4.5µM*; p53 reactivator: inconclusive; RGS4 inhibitor: 7%; LDHA block: -2; PTHR1 agonist: -7%

How did Cc1c(C(=O)Nc2nnc(C3CC3)s2)oc2ccccc12 do in these assays?
BRCA1 expr act: 44%; p53 reactivator: 5µM*; RGS4 inhibitor: -12%; LDHA block: -3; PTHR1 agonist: -63%

Results for CCCCn1cnc2sc(-c3ccccc3)cc2c1=O ?
BRCA1 expr act: inconclusive; p53 reactivator: 19%; RGS4 inhibitor: -13%; LDHA block: -10; PTHR1 agonist: -14%

What do the screens show for `CCC(=O)CCC(=O)c1ccc2ccccc2c1`?
BRCA1 expr act: 7.1µM*; p53 reactivator: inconclusive; RGS4 inhibitor: 19%; LDHA block: -4; PTHR1 agonist: -3%

What do the screens show for `Cc1ccc2nc(SCn3nnc4ccccc4c3=O)[nH]c2c1`?
BRCA1 expr act: inconclusive; RGS4 inhibitor: -2%; LDHA block: 5; PTHR1 agonist: -36%

Results for Cc1ccc(C(=O)Nc2ccc3oc(-c4ccncc4)nc3c2)cc1 ?
LDHA block: 8

Results for N#Cc1nc(COc2ccc(Br)cc2)oc1NC1CC1 ?
LDHA block: 5

What do the screens show for `Cc1ccc(NC(=O)c2cc(-c3ccncc3)nc3ccccc23)c(O)c1`?
LDHA block: 1

Results for CN1CC[n+]2cnc3ccccc3c21 ?
BRCA1 expr act: 3%; p53 reactivator: 7%; RGS4 inhibitor: -15%; LDHA block: -33*; PTHR1 agonist: -18%[57.5 µM]

What do the screens show for `Cc1cc(C(=O)NCCC2=CCCCC2)no1`?
BRCA1 expr act: 10µM*; p53 reactivator: 0%; RGS4 inhibitor: -11%; LDHA block: 4; PTHR1 agonist: inactive

Results for O=c1[nH]c(N/N=C\c2ccc3c(c2)OCO3)nc2ccccc12 ?
BRCA1 expr act: inconclusive; p53 reactivator: inconclusive; RGS4 inhibitor: -39%; LDHA block: 4; PTHR1 agonist: -16%

Results for O=c1c2c3c(sc2nc2n1N=C(c1cccs1)CS2)CCCC3 ?
BRCA1 expr act: 1.3µM*; p53 reactivator: inconclusive; RGS4 inhibitor: 5%; LDHA block: -11; PTHR1 agonist: -13%[57.5 µM]

How did CC(C)N(C(=O)COC(=O)c1ccc2ccccc2n1)C(C)C do in these assays?
LDHA block: -4

What do the screens show for `CC(=O)c1sc(NC(=O)c2ccccc2F)nc1-c1ccccc1`?
BRCA1 expr act: 2µM*; p53 reactivator: 5%; RGS4 inhibitor: -12%; LDHA block: -10; PTHR1 agonist: -33%

Results for CC1CCN(C(=O)CCc2nnc(-c3ccccc3)o2)CC1 ?
BRCA1 expr act: 13µM*; p53 reactivator: 12%; RGS4 inhibitor: -10%; LDHA block: -5; PTHR1 agonist: -15%

Results for CN(C)/C=N/c1ncc(C(=O)c2ccc(-c3ccccc3)cc2)s1 ?
BRCA1 expr act: -66%; p53 reactivator: 5%; RGS4 inhibitor: inconclusive; LDHA block: 2; PTHR1 agonist: -33%

How did Cc1ccc(-c2cc(C(=O)N3CCN(c4ccccc4O)CC3)c3ccccc3n2)o1 do in these assays?
BRCA1 expr act: 4.5µM*; p53 reactivator: 11%; RGS4 inhibitor: -19%; LDHA block: 1; PTHR1 agonist: -18%

Results for Cc1nn(-c2ccccc2)c(Cl)c1/C=N/NC(=O)c1ccccc1F ?
BRCA1 expr act: 11µM*; p53 reactivator: 12%; RGS4 inhibitor: -2%; LDHA block: 0; PTHR1 agonist: -21%

What do the screens show for `COc1ccc2cc(C#N)c(SCC(=O)N3CCCC3)nc2c1`?
BRCA1 expr act: 11µM*; p53 reactivator: 26%; RGS4 inhibitor: -2%; LDHA block: -3; PTHR1 agonist: -6%

How did Cc1c(Cl)cccc1S(=O)(=O)Nc1ccc2sc(NC(=O)c3ccccc3)nc2c1 do in these assays?
LDHA block: 18

What do the screens show for `COc1ccc(-c2nc3sc(CCNC(=O)c4cc(OC)c(OC)c(OC)c4)c(C)n3n2)cc1`?
BRCA1 expr act: 7.9µM*; RGS4 inhibitor: -29%; LDHA block: 1; PTHR1 agonist: -53%

How did Cc1cc(C(=O)OC(C)C(=O)Nc2nc(-c3ccccc3)cs2)c(C)o1 (configuration not stated) do in these assays?
BRCA1 expr act: 17%; p53 reactivator: 15%; RGS4 inhibitor: 6%; LDHA block: 3; PTHR1 agonist: 11%[57.5 µM]

What do the screens show for `S=c1[nH]nc(-c2cc(-c3ccccc3)n[nH]2)n1/N=C/c1ccc(Br)s1`?
BRCA1 expr act: -44%; p53 reactivator: 2%; RGS4 inhibitor: inconclusive; LDHA block: -43*; PTHR1 agonist: inactive

How did O=C(Nc1cccc(-c2nnc(-c3ccccc3)o2)c1)C1CC1 do in these assays?
BRCA1 expr act: 8.9µM*; p53 reactivator: -1%; RGS4 inhibitor: -23%; LDHA block: -2; PTHR1 agonist: -15%

Results for O=C(C1CCCN(Cc2ccc(F)cc2)C1)N1CCCCC1 (configuration not stated) ?
BRCA1 expr act: -8%; p53 reactivator: 3%; RGS4 inhibitor: 30%; LDHA block: -19; PTHR1 agonist: inactive

Results for O=C(Nc1ccc(Cl)cc1)C1CC2CCC1C2 (configuration not stated) ?
LDHA block: -1

How did Cc1cc(-c2nnc(CSc3nc4ccc(Cl)cc4[nH]3)o2)c(C)o1 do in these assays?
LDHA block: 3

Screening data deposited in PubChem BioAssay by National Center for Advancing Translational Sciences (NCATS).
